The text below walks through data of ChEMBL document CHEMBL3988442, “University of Dundee, Small-Polar-MMV Screening Library” (2021).

Among all 69,000 compounds or so, about 950 (1.4%) showed an effect of 50% or more. Only a selection was taken, and strong results are over-represented in it overall.

The test system of this test is Mycobacterium tuberculosis. Kind of test: Cornell M. t heat shock assay. Further: in the data most compounds retested in dose-response had high values. The arrangement: dose or concentration left out as unconfirmed. It counts as functional, organism-based.
In the case of `CN1C(=O)CC(c2cnn(C)c2)C12CCN(C(=O)c1ccncc1)CC2.O=C(O)C(F)(F)F` (stereo unspecified), the “Percent Effect” value is reported as -21.56%. In the case of `CN1CCCC2(CCN(Cc3cncn3C3CCCCC3)C2)C1=O` (stereo unspecified) it was 13.88%; in that of `COc1cc(C(=O)NS(=O)(=O)c2cccc(C#N)c2)cc(OC)c1Br`, -8.929%. With `O=C(NC[C@H]1OC[C@@H]2CN(Cc3ccco3)CC[C@@H]21)c1cccnc1.O=C(O)C(F)(F)F.O=C(O)C(F)(F)F`, the “Percent Effect” value was -10.25%. Regarding `COCc1ccc(C(=O)N2CCC(c3cc4ncc(C)nc4[nH]3)C2)cc1` (stereo unspecified), the “Percent Effect” value is listed as 6.722%. With `CCN(Cc1cccnc1)CC1CCCO1` (stereo unspecified), the “Percent Effect” value is -42.47%. In the case of `Cl.Fc1ccc(Cc2cnc(C3CCCN3)cn2)cc1` (stereo unspecified) it was -27.64%; in that of `CN1CCN(Cc2cn3c(n2)CN(Cc2cccc(F)c2)CC3)CC1.O=C(O)C(F)(F)F.O=C(O)C(F)(F)F.O=C(O)C(F)(F)F`, -2.625%. In the case of `CCc1cn[nH]c1C1CCN(c2cc(C)c3cc(OC)ccc3n2)CC1` it was 2.652%; in that of `CN(Cc1cc2n(n1)CCNC2)Cc1n[nH]c2c1CCC2`, -1.948%; in that of `COc1cccc2sc(N3CCN(C(=O)c4cc(C)on4)CC3)nc12`, 101.6%. For the molecule `CN(C)C[C@]12COC[C@H]1CN(C(=O)CCc1ccccc1)C2.O=C(O)C(F)(F)F`, the “Percent Effect” value was -31.23%.

On to `O=C(O)C(F)(F)F.O=S(=O)(C1CC1)N1CCCn2cnc(COc3cccnc3)c2C1`, for which the “Percent Effect” value stood at 9.967%. Consider `CCCN(Cc1nc2ccccc2[nH]1)Cc1ccccc1OC`, for which the “Percent Effect” value stood at 67.04%. On to `Cc1cc(CCC(=O)Nc2nncs2)nc(C2CCCN2)n1.Cl` (stereo unspecified), for which the “Percent Effect” value was found to be -11.36%. In the case of `Cc1ccc(Oc2c(F)cccc2OC[C@@H](N)CC(C)C)cc1` it was 104.6%; in that of `O=C(NCc1cccnc1)N1CCc2ncnc(NC3CC3)c2CC1.O=C(O)C(F)(F)F`, -0.2594%. On to `COCc1nc2cc(NCc3ccc(C)o3)ccc2o1`, for which the “Percent Effect” value worked out at 60.09%. Regarding `Cc1cnn(CC2CCCN2Cc2nc(N)c3ccccc3n2)c1` (stereo unspecified), the “Percent Effect” value amounted to 64.38%. Take `O=C(CCc1cc(O)no1)N1CCC(Cc2ccc(F)cc2)CC1`: the “Percent Effect” value was found to be 4.65%. In the case of `Cc1ccc(C(=O)N2C[C@@H]3CC[C@H](C2)N(Cc2ccccc2)C3)cn1` it was -13.46%; in that of `Cc1ccc2cc(C(=O)NCCN3CCS(=O)(=O)CC3)c(C)nc2c1`, 96.87%; in that of `O=C(O)C(F)(F)F.O=C1NCC[C@]12CN(CC1CCOCC1)C[C@H]2c1ccccc1`, -6.347%. With `CC1(C)CC(=O)N(CC(=O)Nc2ccon2)c2ccccc21`, the “Percent Effect” value is 77.91%. Consider `Cc1nc[nH]c1CN1C[C@@H]2CC[C@H](C1)N(C(=O)c1cnn(C)c1)C2`, for which the “Percent Effect” value turned out to be -6.364%.

`CCSCCn1cc(-c2nccs2)nn1`: the “Percent Effect” value amounted to 12.13%. As for `O=C(CCNc1ncccn1)NCc1csc(Br)c1`, the “Percent Effect” value is recorded as 2.477%.

On to `CN1CC(=O)N(c2cnn(C)c2)CC12CCN(Cc1cccnc1)C2.O=C(O)C(F)(F)F.O=C(O)C(F)(F)F.O=C(O)C(F)(F)F` (stereo unspecified), for which the “Percent Effect” value was -54.01%. On to `CCN1CCC(=O)N(C)Cc2cc(F)ccc21`, for which the “Percent Effect” value is 13.57%.

`N#Cc1ccc(N2CCCC3(CCC(=O)N3CC3CC3)CC2)nc1.O=C(O)C(F)(F)F` (stereo unspecified): the “Percent Effect” value is reported as 42.6%. Turning to `CCn1ccnc1CN1CCCC1c1noc(C2CC2)n1` (stereo unspecified), the “Percent Effect” value amounted to -4.423%. Turning to `COc1ccc(Oc2ncccc2NC(=O)N2CC[C@H](O)C2)cc1`, the “Percent Effect” value is listed as -5.111%. For the molecule `Cl.NC(CNS(=O)(=O)Cc1cccc2cccnc12)c1ccccc1` (stereo unspecified), the “Percent Effect” value is given as -15.27%. With `Cc1cnc(Nc2cccc(C3CCCN3Cc3cn(C)nc3C)n2)s1` (stereo unspecified), the “Percent Effect” value is 104.4%.

With `Cn1ccc(C(=O)N2CCC3(CCN3c3ncccn3)C2)n1.O=C(O)C(F)(F)F` (stereo unspecified), the “Percent Effect” value was 24.82%.

On to `CN(C)CCN1CCCC12CCN(C(=O)c1ccncc1)CC2.O=C(O)C(F)(F)F.O=C(O)C(F)(F)F`, for which the “Percent Effect” value is reported as 6.106%. With `CC(=O)Nc1ccc(CN2C[C@H]3CC[C@@H]2CN(c2ncccn2)C3)cc1`, the “Percent Effect” value is listed as 8.779%. In the case of `CS(=O)(=O)N[C@H]1CN(C(=O)c2cscn2)[C@@H]2CCCO[C@H]12` it was -7.446%; in that of `CCN1CCn2c(C)cnc2C12CCN(C(=O)c1ccco1)CC2.O=C(O)C(F)(F)F.O=C(O)C(F)(F)F`, -2.925%; in that of `CC(C)(C#N)C(=O)Nc1nccn1Cc1ccc(Br)cc1`, 102.4%. For the molecule `O=C(O)C(F)(F)F.O=C(c1ccc[nH]1)N1CCc2c(COCC3CC3)cncc2C1`, the “Percent Effect” value is on record as -0.4009%. As for `CC(c1cc(F)ccc1F)N(C)CCS(=O)(=O)CCC(N)=O` (stereo unspecified), the “Percent Effect” value was 49.2%. For `O=C(O)C(F)(F)F.O=C(O)C(F)(F)F.c1cnc(N2CCC3(COCCN(CC4CCOCC4)C3)C2)nc1` (stereo unspecified), the “Percent Effect” value was -23.85%.

For `CCc1cnc(N)nc1N[C@@H](C)c1ncccc1C`, the “Percent Effect” value is listed as -10.37%.

`CCc1ccc(CN2CCN(c3ncc(Cl)cn3)CC2)nc1`: the “Percent Effect” value was 68.7%. Turning to `O=C(CCCNC(=O)C1CCCO1)Nc1ccc(Cl)cc1` (stereo unspecified), the “Percent Effect” value was -4.15%. In the case of `CCN1CC[C@@H]2OC[C@H](C(=O)NCc3cccs3)C[C@@H]2C1`, the “Percent Effect” value is on record as 64.41%. Consider `Cc1nn(C)c2c(=O)n(CC(=O)NCc3ccc(N(C)C)cc3)ccc12`, for which the “Percent Effect” value is recorded as 2.829%.

Turning to `COCCCNC(=O)Nc1ncc(-c2cccc(OC)c2)n1CCOC`, the “Percent Effect” value was -7.26%.

In the case of `CC(Cn1cccn1)NCc1csc(-c2ccsc2)n1` (stereo unspecified), the “Percent Effect” value is recorded as 22.32%. As to `CN1CCc2cc(C(=O)N(C)C)c(NCC3CC3)nc2CC1.O=C(O)C(F)(F)F.O=C(O)C(F)(F)F`, the “Percent Effect” value was -30.07%. In the case of `COCCNC(=O)C[C@@H]1COC[C@H]2CN(CC3CCOCC3)C[C@@H]12.O=C(O)C(F)(F)F` it was -14.59%.

Consider `O=C1C[C@H]2CC[C@@H](CN1)N2c1cc(-c2ccccc2F)nc2ccnn12`, for which the “Percent Effect” value is reported as 8.242%. Take `Cl.O=C1CC2(CCCNC2)C(=O)N1Cc1cccc(F)c1` (stereo unspecified): the “Percent Effect” value is -11.34%. As to `O=C(CN1CCOC(CNc2cccnn2)C1)NCc1cccs1` (stereo unspecified), the “Percent Effect” value came to 104.8%. As to `O=C(O)C(F)(F)F.O=C(O)C(F)(F)F.c1cnn(Cc2nnc3n2CCCN(Cc2ccsc2)C3)c1`, the “Percent Effect” value is given as -42.35%.
